Source: PubChem
The list is not random: actives were taken first. Their share in the collection is about 0.39%.
p53 reactivator – mutant p53 re-activation in reporter cells | Potency, µM (titrated, usually from 92.2 µM), hits mostly activators | AID 504706 | H1299 p53-A138V BP100-luciferase reporter, luminescence, 24 h | 320,000 compounds, 0.063% hits; also: nearly all actives have a fitted effect of over 45% in size
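p53-null H1299 cells stably carrying temperature-sensitive p53-A138V and a BP100-luciferase reporter were pinned with compounds (4-point, 1:5 series) and held 24 hrs at 37 deg C. Luminescence was read 10 min after detection reagent.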
Tb PFK inh-1 – T. brucei PFK enzyme inhibition; O15648; T. brucei PFK, ADP-Glo luminescence; Potency, µM (titrated, usually from 57.5 µM), actives largely listed as inhibitors; 330,000 compounds, 0.17% hits; also: nearly all actives have a fitted effect of over 60% in size
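1.25 nM PFK with 0.5 mM F6P and 0.1 mM ATP in 0.1 M TEA pH 8.0, 5 mM MgCl2, incubated 45 min at room temperature; ADP measured by ADP-Glo luminescence; compounds titrated up to 57 uM.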
USP2a block – USP2a (human) protease inhibition; O75604; USP2 core, Ub-CHOP2 coupled fluorogenic reporter, 485/531; Potency, µM (highest dose often 38.3 µM), most hits filed as inhibitors; 330,000 compounds, 0.01% hits; AID 463254
Target sequence (O75604 whole entry, looked up): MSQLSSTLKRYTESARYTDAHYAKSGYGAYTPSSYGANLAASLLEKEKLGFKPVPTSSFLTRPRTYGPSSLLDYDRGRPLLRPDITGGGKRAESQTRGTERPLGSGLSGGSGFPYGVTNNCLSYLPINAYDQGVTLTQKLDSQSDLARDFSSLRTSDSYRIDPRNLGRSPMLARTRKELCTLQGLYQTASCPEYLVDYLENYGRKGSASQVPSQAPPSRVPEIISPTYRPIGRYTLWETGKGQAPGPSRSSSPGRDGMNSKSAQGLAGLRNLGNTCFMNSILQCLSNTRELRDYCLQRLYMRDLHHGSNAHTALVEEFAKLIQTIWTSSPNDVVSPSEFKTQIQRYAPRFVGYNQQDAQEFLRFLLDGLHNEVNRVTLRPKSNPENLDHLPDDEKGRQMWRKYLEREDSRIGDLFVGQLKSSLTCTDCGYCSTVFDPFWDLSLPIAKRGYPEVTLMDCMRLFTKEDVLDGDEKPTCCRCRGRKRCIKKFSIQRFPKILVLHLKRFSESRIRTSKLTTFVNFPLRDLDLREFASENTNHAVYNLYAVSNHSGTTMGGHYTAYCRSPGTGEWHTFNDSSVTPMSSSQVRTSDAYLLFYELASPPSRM
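Cell-free coupled assay: 10nM USP2 core preincubated 30min RT with compound in Tris-HCl pH 8.0/CaCl2/CHAPS buffer, then 25nM Ub-CHOP2 and 25nM reporter substrate; fluorescence (Ex 485/Em 531) read after 60min RT, normalized to NEM inhibition, concentration-response curves fitted.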
GLS inh – glutaminase GLS (human) inhibition; GLS enzymatic activity, qHTS titration; Potency, µM (series often up to 45.5 µM), hits mostly inhibitors; 410,000 compounds, 0.21% hits
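Glutamate formation by hKGA was monitored fluorometrically using coupled glutamate oxidase, HRP and Amplex Red. Substrate was added as 1 mM L-glutamine solution; incubation was 30 min at RT after an initial read.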
TbPFK ATP – inhibits T. brucei PFK measured by ATP depletion; Potency, µM (highest dose often 57.5 µM); 1,100 compounds, 47% hits; shares compounds with Tb PFK inh-1; AID 504636; Tb PFK enzyme, ATP depletion, Kinase-Glo Plus luminescence; calls by dose curve; also: nearly all actives have a fitted effect of over 60% in size
Tb PFK inh-2 – validation of T. brucei phosphofructokinase inhibitors | shares compounds with Tb PFK inh-1 | Potency, µM (highest dose often 57.5 µM), usual class: inhibitors | AID 504637 | 1,100 compounds, 41% hits | purified T. brucei PFK, ADP-Glo luminescence, 45 min; also: nearly all actives have a fitted effect of over 60% in size
Hits are given with their value; 0 = inactive; ? = inconclusive; - = no result shown. Unless noted, calls follow the shape of the dose curve; as a rule, active = well fitted curve in the direction sought with a large enough effect; inconclusive = small, poorly fitted or top-dose-only effect, or another doubt; inactive = no such curve, though single readings can be large; an effect the other way counts as inactive or inconclusive.

SMILES	p53 reactivator	Tb PFK inh-1	USP2a block	GLS inh	TbPFK ATP	Tb PFK inh-2
CN1CCc2cc(O)cc3c2[C@H]1Cc1ccc(O)c(O)c1-3	-	-	-	0	-	-
CN1CCN(C(=O)COc2ccc3ccccc3c2)CC1	0	0	0	0	-	-
O=C(N[C@@H]1N=C(c2ccccc2F)c2cccc3c2N(CC3)C1=O)c1cc2ccccc2[nH]1	-	-	-	0	-	-
Clc1ccc(CN2C3=NCCCN3c3ccccc32)cc1	0	15.1µM	0	0	23.9µM	30.1µM
CSS(=O)(=O)c1cccc2cccnc12	0	17µM	0	?	21µM	30µM
C/C(C/C(C)=C1/SC(=S)NC1=O)=C1\SC(=S)NC1=O	0	?	0	0	0	?
COc1ccc(-n2c(C)nc3cc(C(=O)N4CCC5(CC4)OCCO5)ccc32)cc1	0	0	0	0	-	-
Cc1cc(C)c(C)c(C(O)(C(=O)O)c2ccccc2)c1 (stereo not given)	-	-	-	0	-	-
CCC12CN3CC(CC)(CN(C1)C3c1c(C)[nH]c(=O)[nH]c1=O)C2=O (stereo not given)	-	-	-	0	-	-
Cc1ccc(NC(=O)C(=O)NNC(=O)c2cccs2)cc1	0	?	0	0	0	?
COCCn1c(SCCN2CCOCC2)nc2c1c(=O)[nH]c(=O)n2C	0	?	0	0	21µM	34µM
Cc1cccc(NP2(=O)NCCCN2)c1	-	-	-	0	-	-
Cc1cc(C)c2c(=O)n(CC(=O)Nc3ccc(Cl)cc3)sc2n1	0	8.49µM	0	?	?	3.79µM
CC1(c2ccc(Cl)cc2Cl)NC(=O)N(CC(=O)Nc2ccc3[nH]c(=O)[nH]c3c2)C1=O (stereo not given)	0	?	0	0	?	?
CCS(=O)(=O)C(C)(C)S(=O)(=O)CC	-	-	-	0	-	-
COc1ccc2c3c1OC1C(O)C=CC4[C@@H](C2)NCC[C@]314 (stereo not given in full)	-	-	-	0	-	-
c1coc(CN2Cc3ccccc3-n3nncc3C2)c1	-	-	-	0	-	-
CCN(CC)C(=O)c1ccc(NC(=O)COc2ccc([N+](=O)[O-])cc2Cl)cc1	0	0	0	0	-	-
O=C(Cc1ccccc1)Oc1ccc([N+](=O)[O-])cc1	0	0	0	0	-	-
Cc1ccc(-n2c(/C=C\c3ccc(F)c(F)c3)nc3ccccc3c2=O)c(C)c1	-	-	-	0	-	-
C=C(C)CC1(CC)C(=O)NC(=S)NC1=O	-	-	-	0	-	-
O=C(O)Cc1sc(-c2ccccc2Cl)nc1-c1ccccc1	0	?	0	0	0	0
N#Cc1cccc(NC(=O)c2sc3nc4c(cc3c2N)N2CCC4CC2)c1	-	-	-	0	-	-
Cc1nc(SCC(=O)c2ccc(F)cc2)n[nH]1	0	21µM	0	0	?	?
O=Cc1cn(Cc2ccc([N+](=O)[O-])cc2)c2ccccc12	0	17µM	0	0	?	?
NCCCCCc1nnc(SCc2ccc(Cl)c(Cl)c2)o1	0	24µM	0	-	13µM	30µM
C[C@]12CCC(=O)C=C1CC[C@H]1C2CC[C@@]2(C)[C@@H]1CC[C@]2(C)O (stereo not given in full)	-	-	-	0	-	-
Cc1ccc(C(=O)Nc2nnc(CC(=O)N/N=C/c3ccc(O)c(O)c3)s2)cc1	0	?	?	0	0	0
O=C(O)c1ccc(/C=C/c2nc3ccccc3c(=O)n2-c2ccc(Br)cc2)cc1	0	0	0	0	-	-
CCCCCc1nnc(NC(=O)Cc2cccs2)s1	0	?	0	0	?	?
